Measured values: the supplement of paper PMC13380429
Unmarked numbers belong to inactive results.

The compounds below were run on Vero E6 infected with SARS-CoV-2 (assay: inhibition of SARS-CoV-2 cytopathic effect; higher = more antiviral protection, active = above 15). Conditions: 833.33 nM; 48 h.

| SMILES | inhibition of SARS-CoV-2 cytopathic effect |
| --- | --- |
| O=C1NC(=O)C(c2ccccc2)(c2ccccc2)N1 [phenytoin] | -0.84% |
| CC(=O)Nc1ncc([N+](=O)[O-])s1 [nithiamide] | -2.95% |
| C[C@H](N)Cc1cccc(O)c1 [gepefrine] | 1.38% |
| Fc1ccc(C(c2ccc(F)cc2)N2CCN(C/C=C/c3ccccc3)CC2)cc1 [flunarizine] | -2.17% |
| O=c1cc(-c2ccc(O)cc2)oc2cc(O)cc(O)c12 [apigenin] | 0.85% |
| CCCCCCCCCCCCCCCCCC(=O)OCC(O)CO (stereo not drawn) [monostearin] | 0.48% |
| C[C@]12CC[C@H]3[C@@H](CC[C@]4(O)C[C@@H](O)CC[C@]34C=O)[C@@]1(O)CC[C@@H]2C1=CC(=O)OC1 [K-strophanthidin] | -12.1% |
| Nc1nc2c(ccc3ccccc32)s1 | -0.09% |
| CCCCOc1ccc(OCCCN2CCOCC2)cc1 [pramoxine] | -1.83% |
| CC1CC(OC(=O)C(O)c2ccccc2)CC(C)(C)C1 (stereo not drawn) [cyclandelate] | -0.91% |
| Cc1c[nH]c2ncnc(N3CCC(CN)(C(=O)Nc4cccc(OC(=O)N(C)C)c4)CC3)c12 | -0.25% |
| CCCCCCCCNC(=O)/C(C#N)=C/c1cn(CCCN(C)C)c2ccccc12 [dynole-34-2] | 0.28% |
| C=C1/C(=C\C=C2/CCC[C@]3(C)[C@@H]([C@H](C)OCCC(C)(C)O)CC[C@@H]23)C[C@@H](O)C[C@@H]1O [maxacalcitol] | 0.61% |
